Measurements from the supplement of paper PMC9950053.
Structures can show the parent of a compound that is named as a salt.

These compounds were tested on Danio rerio larvae (5 dpf) (assay: excitability (activity period 17 minus period 16, 1-s interval sound) minus DMSO control (percentage points); higher = more acoustic excitability than DMSO larvae). Details: 10 µM; exposure time: 3 h pre-incubation + 3 h imaging.
Protocol: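 Wild-type 5 dpf zebrafish larvae (n=48 per drug, 96-well plates, 28.5 °C) were exposed to Tocris FDA-approved library compounds at 10 µM (0.1% DMSO) for 3 h before and 3 h during imaging. Images were taken every 6 s during visual and acoustic stimuli, and larvae were tracked with Z-LaP Tracker. Each measure is the treated-group mean minus the DMSO control mean (n=844), in percentage points. This mapping covers compounds with 5-character plate codes.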

| Compound | excitability |
| --- | --- |
| CCCC1O[C@@H]2C[C@H]3[C@@H]4CCC5=CC(=O)C=C[C@]5(C)[C@H]4[C@@H](O)C[C@]3(C)[C@]2(C(=O)CO)O1 (some centres not stated) [Budesonide] | 1.14 |
| CCCc1nn(C)c2c(=O)[nH]c(-c3cc(S(=O)(=O)N4CCN(C)CC4)ccc3OCC)nc12 [Sildenafil citrate] | 4.28 |
| C[C@@H]1C[C@H]2[C@@H]3CCC4=CC(=O)C=C[C@]4(C)[C@@]3(F)[C@@H](O)C[C@]2(C)[C@@]1(O)C(=O)CO [Dexamethasone] | -4.14 |
| COc1cc(N)c(Cl)cc1C(=O)NC1CCN(CCCOc2ccc(F)cc2)CC1OC (configuration not stated) [Cisapride] | 18.5 |
| Cc1cc2c(s1)Nc1ccccc1N=C2N1CCN(C)CC1 [Olanzapine] | 2.72 |
| CNCc1ccc(-c2[nH]c3cc(F)cc4c3c2CCNC4=O)cc1 [Rucaparib camsylate] | 13.1 |
| CN(C)CCc1c[nH]c2ccc(C[C@H]3COC(=O)N3)cc12 [Zolmitriptan] | 4.24 |
| OCc1cc(C(O)CNCCCCCCOCCCCc2ccccc2)ccc1O (configuration not stated) [Salmeterol xinafoate] | 13.1 |
| CCc1nc(N)nc(N)c1-c1ccc(Cl)cc1 [Pyrimethamine] | 6.57 |
| CCCCCCCN(CC)CCCC(O)c1ccc(NS(C)(=O)=O)cc1 (configuration not stated) [Ibutilide hemifumarate] | 13.3 |
| Clc1ccc2nsnc2c1NC1=NCCN1 [Tizanidine hydrochloride] | 6.39 |
| CC(C)COCC(CN(Cc1ccccc1)c1ccccc1)N1CCCC1 (configuration not stated) [Bepridil hydrochloride] | 14.7 |
| NC(=O)OCC(COC(N)=O)c1ccccc1 [Felbamate] | -3.94 |
| COc1ccccc1Oc1c(NS(=O)(=O)c2ccc(C(C)(C)C)cc2)nc(-c2ncccn2)nc1OCCO [Bosentan] | -2.37 |
| C#CCN[C@@H]1CCc2ccccc21 [Rasagiline mesylate] | -0.121 |
| COc1ccccc1OCC(O)CN1CCN(CC(=O)Nc2c(C)cccc2C)CC1 (configuration not stated) [Ranolazine dihydrochloride] | 4.28 |
| N#Cc1ccc2[nH]cc(CCCCN3CCN(c4ccc5oc(C(N)=O)cc5c4)CC3)c2c1 [Vilazodone hydrochloride] | 17 |
| CNC(=O)c1cc(Oc2ccc(NC(=O)Nc3ccc(Cl)c(C(F)(F)F)c3)cc2)ccn1 [Sorafenib] | 13.1 |
| O=C1CCc2ccc(OCCCCN3CCN(c4cccc(Cl)c4Cl)CC3)cc2N1 [Aripiprazole] | 16.5 |

| Compound | excitability |
| --- | --- |
| CNS(=O)(=O)Cc1ccc2[nH]cc(CCN(C)C)c2c1 [Sumatriptan succinate] | -4.97 |
| CC[C@H]1OC(=O)[C@H](C)[C@@H](O[C@H]2C[C@@](C)(OC)[C@@H](O)[C@H](C)O2)[C@H](C)[C@@H](O[C@@H]2O[C@H](C)C[C@H](N(C)C)[C@H]2O)[C@](C)(O)C[C@@H](C)CN(C)[C@H](C)[C@@H](O)[C@]1(C)O [Azithromycin] | 15.8 |
| CN[C@H]1CC[C@@H](c2ccc(Cl)c(Cl)c2)c2ccccc21 [Sertraline hydrochloride] | 10.4 |
| CC(C)(C(=O)O)c1ccc(C(O)CCCN2CCC(C(O)(c3ccccc3)c3ccccc3)CC2)cc1 (configuration not stated) [Fexofenadine hydrochloride] | -5.03 |
| CN(C)C(=N)NC(=N)N [Metformin hydrochloride] | 6.55 |
| N#C[C@@H]1C[C@@H]2C[C@@H]2N1C(=O)[C@@H](N)C12CC3CC(CC(O)(C3)C1)C2 [Saxagliptin hydrochloride] | 2.14 |
| NS(=O)(=O)c1cc2c(cc1Cl)NC(C1CC3C=CC1C3)NS2(=O)=O (configuration not stated) [Cyclothiazide] | 0.365 |
| C[C@H]1O[C@H](O[C@H]2[C@H](O)[C@@H](O)[C@@H](O[C@H]3[C@H](O)[C@@H](O)C(O)O[C@@H]3CO)O[C@@H]2CO)[C@H](O)[C@@H](O)[C@@H]1N[C@H]1C=C(CO)[C@@H](O)[C@H](O)[C@H]1O (some centres not stated) [Acarbose] | -4.36 |
| COCCc1ccc(OCC(O)CNC(C)C)cc1 (configuration not stated) [Metoprolol tartrate] | -6.24 |
| COc1cc([C@@H]2c3cc4c(cc3[C@@H](O[C@@H]3O[C@@H]5CO[C@@H](C)O[C@H]5[C@H](O)[C@H]3O)[C@H]3COC(=O)[C@H]23)OCO4)cc(OC)c1O [Etoposide] | 9.95 |
| O=C(O)C[C@H](O)C[C@H](O)/C=C/c1c(C2CC2)nc2ccccc2c1-c1ccc(F)cc1 [Pitavastatin calcium] | -1.16 |
| OCCN1C[C@H](O)[C@@H](O)[C@H](O)[C@H]1CO [Miglitol] | 4.04 |
| COc1cc2nccc(Oc3ccc(NC(=O)C4(C(=O)Nc5ccc(F)cc5)CC4)cc3)c2cc1OC | 16.9 |
| CC(C)OC(=O)C(C)(C)Oc1ccc(C(=O)c2ccc(Cl)cc2)cc1 [Fenofibrate] | 4.72 |
| OC(c1cc(C(F)(F)F)nc2c(C(F)(F)F)cccc12)C1CCCCN1 (configuration not stated) [Mefloquine hydrochloride] | 13.3 |
| CC(=O)Nc1ccc(O)cc1 [Acetaminophen] | -1.73 |
| CC(=O)Oc1cc2c(s1)CCN(C(C(=O)C1CC1)c1ccccc1F)C2 (configuration not stated) [Prasugrel] | 5.89 |
| O=c1n(CCCN2CCN(c3cccc(Cl)c3)CC2)nc2ccccn12 [Trazodone hydrochloride] | 20.3 |
